Each structure is given as a SMILES string. In all, about 220,000 compounds went through this assay and about 910 (0.41%) were called active. For the sample, actives were picked, then their nearest neighbours and some compounds at random. Results with a measured potency or affinity are listed apart. Values without a mark were called inactive.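 The calls were made as follows: active = primary inhibition above the hit cutoff, then over 50% inhibition at one or more dose response concentrations (cut at about 23% in these data, passing the limit was not always enough); inconclusive = conflicting primary data, or primary hits not chosen for dose response; inactive = low primary inhibition, or under 50% at every dose.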

In this experiment the target is Aminopeptidase N (Plasmodium falciparum (isolate 3D7)) (UniProt O96935). As to the kind of experiment: P. falciparum M1AAP inhibitors, biochemical, fluorogenic H-Leu-NHMec substrate, 1536-well (AID 1445).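 Also: plate controls were DMSO full reaction for no effect and no enzyme background for full effect.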 The conditions noted are these: recombinant M1AAP, H-Leu-NHMec fluorogenic kinetic assay; at 30 µM, stronger effect = higher value unless noted.
Chain of Aminopeptidase N (Plasmodium falciparum (isolate 3D7)) (O96935 whole entry, looked up): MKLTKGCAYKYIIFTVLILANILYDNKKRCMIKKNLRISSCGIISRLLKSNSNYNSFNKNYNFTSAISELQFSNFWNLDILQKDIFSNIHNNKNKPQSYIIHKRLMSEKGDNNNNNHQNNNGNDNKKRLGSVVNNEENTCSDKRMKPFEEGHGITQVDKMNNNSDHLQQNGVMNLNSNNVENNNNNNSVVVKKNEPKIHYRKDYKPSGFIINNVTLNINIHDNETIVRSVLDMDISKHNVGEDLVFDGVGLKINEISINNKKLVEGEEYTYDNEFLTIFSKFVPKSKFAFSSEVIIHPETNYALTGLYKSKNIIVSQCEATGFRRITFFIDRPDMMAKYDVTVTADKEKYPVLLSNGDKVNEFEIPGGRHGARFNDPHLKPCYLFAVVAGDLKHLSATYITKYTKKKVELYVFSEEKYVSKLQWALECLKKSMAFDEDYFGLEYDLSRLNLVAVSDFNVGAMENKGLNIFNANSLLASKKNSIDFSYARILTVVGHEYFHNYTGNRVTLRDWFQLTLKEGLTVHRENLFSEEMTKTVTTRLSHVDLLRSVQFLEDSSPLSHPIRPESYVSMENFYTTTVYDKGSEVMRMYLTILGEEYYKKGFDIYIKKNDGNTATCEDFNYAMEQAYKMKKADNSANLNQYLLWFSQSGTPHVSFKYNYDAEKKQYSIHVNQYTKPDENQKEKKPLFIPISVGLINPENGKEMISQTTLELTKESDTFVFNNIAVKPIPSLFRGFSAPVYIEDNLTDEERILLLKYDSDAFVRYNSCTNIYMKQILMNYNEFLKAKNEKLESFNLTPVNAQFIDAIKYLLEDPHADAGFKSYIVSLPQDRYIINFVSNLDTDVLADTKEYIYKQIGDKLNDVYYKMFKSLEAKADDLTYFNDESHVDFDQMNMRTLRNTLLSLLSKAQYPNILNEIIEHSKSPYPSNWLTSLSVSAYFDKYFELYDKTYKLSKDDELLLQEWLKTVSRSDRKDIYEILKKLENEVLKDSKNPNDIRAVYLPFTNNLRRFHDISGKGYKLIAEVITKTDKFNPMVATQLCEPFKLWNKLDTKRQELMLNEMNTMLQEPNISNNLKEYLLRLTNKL
`CC(C)N(CCc1ccncc1)C(=O)Nc1ccc(Cl)c(Cl)c1`: the inhibition is -5.52%.

With `O=[N+]([O-])c1ccc(S(=O)(=O)Nc2nc3ccccc3nc2Nc2ccccc2)cc1`, the inhibition was 2.42%.

Take `Cc1nc(NC2=NCN(CCCN3CCOCC3)CN2)nc2c(C)cccc12`: the inhibition is 29.4% (active).

Turning to `CC(=O)Nc1nc2n(n1)C(c1ccccc1)C=C(c1ccccc1)N2` (stereo not drawn), the inhibition is 21.9%.

With `CC(C)n1cc(/C=C2/SC(=O)N(CC(=O)N3CCCC3)C2=O)c2ccccc21`, the inhibition is 7.08%.

Turning to `CCOC(=O)c1cc(-c2cc3ccccc3o2)nc2c1c(=O)[nH]c(=O)n2CCOC`, the inhibition was 6.31%.

For `CC1(C)CC(=O)C(/C=N/n2c(C(F)(F)F)nc3ccccc3c2=O)=C(O)C1`, the inhibition is 27.5% (active).

`CC1=CC(C)(C)NC(=S)N1c1ccccc1C`: the inhibition is 0.18%.

As for `COC(=O)COc1ccc(=O)n(-c2ccccc2)n1`, the inhibition is 2.11%.

Turning to `Cc1ccccc1C(=O)Nc1ccnc(-c2ccncc2)n1`, the inhibition was -1.17%.

As for `CC12CCC(=O)N1c1ccccc1C(=O)N2c1ccccc1` (stereo not drawn), the inhibition is 5.47%.

On to `Cc1ccc(OCC(=O)Nc2cccc(-c3nnc(-c4ccccc4)o3)c2)c(C)c1`, for which the inhibition was 2.43%.

Regarding `COC(C[C@@H](O)CC(=O)[C@@H](C)OCc1ccccc1)OC`, the inhibition is -6.94%.

For the compound `Fc1ccc(C2=Nn3c(nnc3-c3ccco3)SC2)cc1`, the inhibition was 4.7%.

Take `O=C(CSc1ccccc1)Nc1ccc(S(=O)(=O)Nc2ncccn2)cc1`: the inhibition was 3.64%.

Take `O=C1NCCN(Cc2cccc(Oc3ccccc3)c2)C1CC(=O)N1CCCCO1` (stereo not drawn): the inhibition was 1.7%.

For `O=C1/C(=C/C=C/c2ccco2)SC(=S)N1c1ccc(O)cc1`, the inhibition was 15.5%.

With `O=c1[nH]c2cc3c(cc2cc1CN(Cc1cccnc1)Cc1nnnn1Cc1ccco1)OCCO3`, the inhibition is 26.5% (active).

For `Cc1ccc(Nc2cc(-n3nc(C)cc3C)ncn2)c(C)c1`, the inhibition is -27.3%.

With `CCC(C)NC(=O)CSc1nc(-c2cccs2)cc(C(F)(F)F)n1` (stereo not drawn), the inhibition was 18.3%.

As for `CC(C)CCNC(=O)CN(Cc1ccc2c(c1)OCO2)C(=O)Cn1nnc(-c2cccs2)n1`, the inhibition is 24.4% (active).

For the compound `Cc1ccc(C(=O)N/N=C\c2ccc(-c3ccc(Cl)cc3)o2)cn1`, the inhibition is 8.72%.

For `CCCCCCC(=O)N(O)C1CC(=O)N(Cc2ccccc2)C1=O` (stereo not drawn), the inhibition was 37.9% (active).

Consider `O=Cc1ccc(-c2ccc(C(=O)O)cc2)o1`, for which the inhibition was 7.72%.

Take `Cc1ccc2c(CN3C(=O)NC4(CCCCC4)C3=O)cc(=O)oc2c1C`: the inhibition was 8.97%.

For the compound `Cc1ccc(S(=O)(=O)NC(=O)c2ccc(Br)o2)cc1`, the inhibition was 0.41%.

In the case of `Cc1cc2oc(=O)cc(CN3CCOCC3)c2cc1C`, the inhibition is 11.2%.

`Cc1cc(C(=O)COC(=O)C2=NNC(=O)CC2)c(C)n1CCc1ccccc1`: the inhibition is 5.78%.

As for `COC(=O)CN1C(=O)C2(C(C#N)=C(N)Oc3c2c(C)nn3-c2ccccc2)c2ccccc21` (stereo not drawn), the inhibition is 4.95%.

`CCc1nnc(NC(=O)CSc2nnc(CNc3cccc(C)c3)n2-c2ccccc2)s1`: the inhibition was 0.64%.

In the case of `Oc1ccccc1N=Nc1nc(-c2ccccc2)c(-c2ccccc2)[nH]1`, the inhibition is -7.75%.

For `COc1ccccc1CNC(=O)C1CCCN(S(=O)(=O)c2cnc[nH]2)C1` (stereo not drawn), the inhibition is 23.9% (active).

In the case of `N#C/C(=N\Nc1ccccc1)C(=N)N1CCCCC1`, the inhibition was -1.69%.

In the case of `COc1ccc(NC(=O)C2OC3OC(C)(C)OC3C3OC(C)(C)OC23)cc1` (stereo not drawn), the inhibition was 6.98%.

Regarding `c1ccc(CSCc2cn3ccccc3n2)cc1`, the inhibition was -5.43%.

Consider `CCn1c(CC(=O)Nc2cccc(Cl)c2Cl)nnc1SCCOc1ccc(OC)cc1`, for which the inhibition is 13.4%.

Regarding `COC(=O)C(=C/C(C)=C/c1cccs1)C(=O)OC`, the inhibition is 13.8%.

With `Cc1cccc2cc(COC(=O)c3cccc([N+](=O)[O-])c3)c(=O)[nH]c12`, the inhibition is 3.82%.

In the case of `COc1ccc(N=CC2=C(O)CC(C)(C)CC2=O)cc1`, the inhibition was 13.6%.

`CCc1ccc2nc(N=C(N)N)nc(C)c2c1`: the inhibition is 5.85%.

`Cc1ccc(C(=O)C(OC(=O)c2cnccn2)c2ccccc2)cc1` (stereo not drawn): the inhibition is 1.17%.

Take `Cc1ccc(NC(=O)COC(=O)CNC(=O)c2ccc(C)s2)cc1`: the inhibition was 5.25%.

`CCN(CC)CCCNC(=O)c1ccc(N2CCCCC2)c(NS(=O)(=O)c2ccc(C)cc2)c1`: the inhibition is -3.11%.

Turning to `Cc1oc2c(CN3CCCC3)c(O)ccc2c(=O)c1-c1ccccc1`, the inhibition was 9.3%.

Regarding `OC[C@H]1O[C@@H](n2cnc3c(Nc4ccccc4)ncnc32)[C@H](O)[C@@H]1O`, the inhibition was 0.67%.

Regarding `CCC(=O)N1CCN(C(=O)CC)C1c1ccccc1`, the inhibition is 1.3%.

With `Cc1cc(NC(=O)CSc2nc3ccsc3c(=O)n2CCCCC(=O)O)no1`, the inhibition is 7.32%.

Take `Cc1ccc(S(=O)(=O)NC2=NCCC2)cc1`: the inhibition is -0.29%.

`Cc1ccc(NS(=O)(=O)c2ccc(NS(=O)(=O)c3cccs3)cc2)cc1`: the inhibition is -3.61%.

Consider `NS(=O)(=O)c1ccc(CCNC(=O)C2CCN(S(=O)(=O)c3ccc(Br)s3)CC2)cc1`, for which the inhibition was 2.64%.

Turning to `O=C(Nc1ccc(S(=O)(=O)NCc2ccco2)cc1)c1ccncc1`, the inhibition is 6.85%.

For the compound `CCCc1nnc(NC(=O)CN2CCN(C)CC2)s1`, the inhibition was 5.59%.

`N/C(=N\OC(=O)Cc1ccccc1[N+](=O)[O-])c1ccccn1`: the inhibition was -2.27%.

Turning to `Cc1cc(CN(C)C(=O)CC2C(=O)NCCN2Cc2c(F)cccc2Cl)n[nH]1` (stereo not drawn), the inhibition was -2.19%.

For the compound `O=C(Cc1ccc(-c2ccccc2)cc1)NCc1ccccc1`, the inhibition is -0.4%.

Turning to `CC1(C)CC(=O)C(C=NCCN2CCN(C(=S)NC3CCCCC3)CC2)=C(O)C1`, the inhibition was -1.18%.

On to `O=C(NCc1ccc2c(c1)OCO2)C1CCN(S(=O)(=O)N2CCCCC2)CC1`, for which the inhibition is 10.8%.

Turning to `Cc1ccc(C(=O)Nc2ccc3c(c2)CCC3)o1`, the inhibition is 6.8%.

For `CCc1n[nH]c(=S)n1/N=C/c1ccccc1OCc1ccc(Cl)cc1`, the inhibition is 3.79%.

In the case of `O=C(O)CSc1cc(C(=O)c2ccccc2O)cn2c(=O)c3c(-c4ccccc4)csc3nc12`, the inhibition was 17.9%.

Consider `CC(C)CCNC(=O)c1nnc(Cc2ccc(Cl)cc2)o1`, for which the inhibition was 2.74%.

As to `CC(C)COc1ccc(C(=O)OCCN2CCOCC2)cc1`, the inhibition was 0.38%.

As for `O=C(CN1C(=O)/C(=C/c2ccccc2)SC1=S)NNC(=O)c1ccccc1O`, the inhibition was 6.33%.

For `CC(C)c1ccc(N2C=Nc3ccc(C(C)C)cc3C2)cc1`, the inhibition is 0.82%.

Take `COc1cc2c(cc1OC)-c1cc(Nc3ccc4c(c3)OCCO4)nc(=O)n1CC2`: the inhibition was 24.9% (active).

Consider `COc1ccc(C(=O)Nc2nc3nc(-c4ccccc4)cc(=O)n3[nH]2)cc1`, for which the inhibition is 10.9%.

As for `COC(=O)CSc1ncnc2scc(-c3ccccc3)c12`, the inhibition is 8.48%.

`CC(=O)N1CCN(C(C)=O)C1c1ccccc1`: the inhibition was 4.82%.

For the compound `COCc1nnc(NC(=O)c2sc3ccccc3c2Cl)s1`, the inhibition is 17.9%.

In the case of `CC1CCN(CCc2nc3cc(NS(=O)(=O)c4ccc(F)cc4)ccc3n2C)CC1`, the inhibition was -3.38%.

Regarding `O=C(O)CC1=C(Nc2ccccc2)C(=O)N(c2ccccc2)C1c1ccc(F)cc1` (stereo not drawn), the inhibition was -3.54%.

For the compound `O=C(CN1CCN(C(=O)c2cccc(F)c2)CC1)NC1CCCCC1`, the inhibition was -4.11%.

Consider `O=C(Nc1nnc(C2CC2)s1)C1CCCO1` (stereo not drawn), for which the inhibition was -7.06%.

As to `CCN1C(=O)/C(=c2\sc3nc(=O)c(Cc4ccccc4)nn3c2=O)c2ccccc21`, the inhibition was 7.93%.

With `COc1ccc2nc(SCc3ccccc3C)nc(C)c2c1`, the inhibition was 2.23%.

For `O=c1cc2oc3cc(O)c(O)cc3c(-c3ccccc3O)c-2cc1O`, the inhibition is 13.8%.

Consider `CCn1cnc2c1c(=O)n(CC(=O)Nc1cc(C)on1)c(=O)n2Cc1ccccc1`, for which the inhibition is -3%.

For `CCc1cccc(CC)c1NC(=O)c1ccc(-n2cncn2)nc1`, the inhibition is 3.55%.

With `Cc1ccc2c(CNCc3ccco3)cc(=O)oc2c1`, the inhibition is 7.2%.

With `Cc1ccc(C(=O)N2CCN(c3ccc(NC(=O)c4cccnc4)cc3)CC2)cc1`, the inhibition was 25.7% (active).

As to `COc1ccc(/C=N/NC(=O)c2[nH]c3ccc(Br)cc3c2-c2ccccc2)cc1`, the inhibition is 2.81%.

In the case of `COc1cccc(OC)c1NC(=O)CN1CCC(NC(=O)c2cccc(F)c2)CC1`, the inhibition was 20.7%.

In the case of `Cc1ccc2oc(=O)n(Cc3ccccc3OC(C)C)c2c1`, the inhibition was 1.91%.

`CCOC(=O)NC(=O)/C(C=Nc1ccc(Cl)cc1)=C(\C)O`: the inhibition is 10.5%.

On to `Cn1cc(Br)c(C(=O)Nc2ncc(Br)s2)n1`, for which the inhibition is 3.9%.

Consider `Cc1oc(S(=O)(=O)N(C)C)cc1C(=O)Nc1ccc(F)cc1`, for which the inhibition is 0.82%.

For `O=C(COC(=O)Cc1ccc(F)cc1)NCc1ccco1`, the inhibition is 4.03%.

`CCCOC(=O)c1ccc(Oc2c(-c3ccc(OCC)cc3O)n[nH]c2C)cc1`: the inhibition is -5.24%.

Regarding `Cc1c(N=Cc2nc3ccccc3[nH]2)c(=O)n(-c2ccccc2)n1C`, the inhibition was 17.4%.

With `COc1ccc(N2CCN(CC(=O)N3CCC(C)CC3)CC2)cc1`, the inhibition was 24.4% (active).

On to `Cc1cc(C(=O)OCn2nnc3ccccc3c2=O)c(C)n1-c1ccccc1`, for which the inhibition is 0.48%.

In the case of `COC(=O)c1c[nH]n2c(=O)c(Cl)c(C)nc12`, the inhibition is 0.19%.

For `CCCCN(CCCC)CC(O)CN1C(=O)NC(C)(C)C1=O` (stereo not drawn), the inhibition is -3.19%.

Consider `O=c1[nH]c2ccc(NC(=S)NCc3ccccc3)cc2[nH]1`, for which the inhibition is -4.38%.

Turning to `CCN=C1S/C(=C\c2cc(Br)ccc2OCC(=O)OCC)C(=O)N1CC`, the inhibition is 3.81%.

Consider `CC(=O)Nc1ccc(Nc2cc(-c3ccccc3)nc3ncnn23)cc1`, for which the inhibition was 1.24%.

Take `O=C(Nc1ccc(Cl)c(Cl)c1)C1CC(=O)N(c2ccc(Br)cc2)C1` (stereo not drawn): the inhibition is -1.64%.

As for `Cc1cc(-c2nc3c4c5c(sc4[nH]c(=O)n3n2)CCC5)c(C)o1`, the inhibition is 27.1% (active).

Source of the values: PubChem BioAssay AID1445 (SRMLSC, 2008).
